Source: PubChem BioAssay (several laboratories)
Compounds with a hit are over-represented: about 1.3% of the library has one in this group of screens.
EBV gp42 inh: EBV gp42 inhibition. AID 1085. 0.42% of 220,000 active. inhibition, % (tested at 21.74 µM). Fluorescence polarization binding assay, mP read-out. Q1HVG2; in the data active = inhibition above about 50%
Target sequence (Q1HVG2 whole entry, looked up): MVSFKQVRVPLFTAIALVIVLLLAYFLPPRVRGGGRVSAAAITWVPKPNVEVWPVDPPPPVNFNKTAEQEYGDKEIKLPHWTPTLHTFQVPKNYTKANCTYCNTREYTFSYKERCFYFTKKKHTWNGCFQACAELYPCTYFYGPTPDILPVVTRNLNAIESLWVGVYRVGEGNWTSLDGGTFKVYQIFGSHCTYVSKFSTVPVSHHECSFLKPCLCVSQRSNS
eLon inh: inhibits E. coli Lon protease; purified E. coli Lon protease, fluorescence polarization; AID 602123; P0A9M0; inhibition, % at 7.94 µM; 0.42% of 360,000 active; in the data active = inhibition above about 13%, passing the limit was not always enough
GLD-1 RNA inh: GLD-1-TGE RNA interaction inhibition (C. elegans); Q17339; purified GLD-1 + fluorescein TGE RNA, fluorescence polarization; inhibition, % at 5.96 µM; 0.44% of 320,000 active;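 active = percent inhibition above a per-plate cutoff, the plate mean of test compounds plus 3 SD, cut at about 30% in these data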
Bcl-xL primary: Bcl-xL (human) inhibition; GST-Bcl-xL / FITC-Bim BH3 peptide fluorescence polarization; AID 2129; 0.7% of 320,000 active; inhibition, % at 10.9 µM; Q07817;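 active = inhibition above the mean of all tested compounds plus 3 SD, cutoff set per campaign, cut at about 30% in these data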;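 note: inhibitors lower millipolarization by displacing the labeled peptide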
MEX-5 binding: C. elegans MEX-5 TCR-2 RNA binding activity | Q9XUB2 | 0.38% of 300,000 active | activity score (negative = inhibition of binding), % at 10 µM | MEX-5/FITC-TCR2 RNA binding, fluorescence polarization; stronger effect = lower value | AID 1832;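 active = inhibition past about -25% in most replicates, and total fluorescence under double the plate's negative control median, limit read from the data; inconclusive = replicates evenly split on the limit, or fluorescence at least double controls; inactive = too little inhibition in most replicates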
Target sequence (Q9XUB2 whole entry, looked up): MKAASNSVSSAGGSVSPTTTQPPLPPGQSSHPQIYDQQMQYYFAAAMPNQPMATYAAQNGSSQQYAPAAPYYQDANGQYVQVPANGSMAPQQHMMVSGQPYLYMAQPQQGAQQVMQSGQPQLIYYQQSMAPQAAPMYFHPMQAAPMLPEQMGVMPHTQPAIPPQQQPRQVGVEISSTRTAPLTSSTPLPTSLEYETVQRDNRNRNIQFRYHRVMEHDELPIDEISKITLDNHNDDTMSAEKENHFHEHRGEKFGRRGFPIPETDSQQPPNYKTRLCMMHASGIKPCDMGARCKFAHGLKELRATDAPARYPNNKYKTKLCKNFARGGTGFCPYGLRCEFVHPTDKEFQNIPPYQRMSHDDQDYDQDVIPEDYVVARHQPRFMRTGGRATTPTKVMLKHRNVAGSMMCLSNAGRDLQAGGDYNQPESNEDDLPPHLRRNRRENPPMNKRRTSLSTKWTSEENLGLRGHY
GLD-1 TGE cf: confirmation of C. elegans GLD-1 TGE RNA binding inhibitors. shares compounds with GLD-1 RNA inh. GLD-1/FL-TGE RNA fluorescence polarization, biochemical. inhibition, % at 5.96 µM. 10% of 550 active. AID 2459;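 active = average inhibition across triplicates above the hit cutoff set in the primary screen, cut at about 32% in these data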
Of the large screens only hits and unclear results are named; the others gave an inactive call (follow-up assays come after a bar, where shown).

CCOC(=O)C1=C(Cc2ccc(F)cc2)C(=O)c2ccccc2C1=O	GLD-1 RNA inh 66, Bcl-xL primary 35 | GLD-1 TGE cf inactive
CCOC(=O)/C(C#N)=C\c1ccc(N2CCN(C/C=C/c3ccccc3)CC2)cc1	EBV gp42 inh 130.7, MEX-5 binding inconclusive
COc1cc(C(C)=O)ccc1Oc1ncnc2c1cnn2-c1ccc(F)cc1	none
Cc1c(Br)cc(C(=O)O)c(C)c1C	none
Cc1ccccc1NS(=O)(=O)c1cc(C(=O)N2CCCC2)ccc1Cl	none (no result: EBV gp42 inh)
Cc1cc(C(=O)N2CCC2(C)C(=O)O)c(C)o1 (configuration not stated)	none (no result: EBV gp42 inh, GLD-1 RNA inh, Bcl-xL primary, MEX-5 binding)
C=C(C(=O)c1ccccc1)C(CC(=O)c1ccccc1)c1ccccc1 (configuration not stated)	none
COc1cc(/C(C)=N/NC(=O)c2nnn(-c3nonc3N)c2-c2cccs2)ccc1O	none (no result: EBV gp42 inh)
Cc1ccccc1N=C(N)Nc1ccccc1C	GLD-1 RNA inh 43, Bcl-xL primary 63 (no result: EBV gp42 inh, MEX-5 binding) | GLD-1 TGE cf 43
CCCC(C)(C)C(=O)N1CCC1(C)C(=O)Nc1cccc2ccccc12 (configuration not stated)	none (no result: EBV gp42 inh, GLD-1 RNA inh, Bcl-xL primary, MEX-5 binding)
Cc1ccc(NC(=O)CN2C(=O)NC3(CCCCCCC3)C2=O)cc1C	none (no result: EBV gp42 inh, MEX-5 binding)
CC1(c2ccccc2)NC(=O)N(CC(=O)Nc2nnc(C3CC3)s2)C1=O (configuration not stated)	none (no result: EBV gp42 inh)
CN(C)/C=C1\SC(=S)N(c2ccc(Br)cc2)C1=O	GLD-1 RNA inh 73, Bcl-xL primary 131 | GLD-1 TGE cf 32
Nc1c(C(=O)OCC(=O)Nc2ccccc2Br)[nH]c(=O)[nH]c1=O	GLD-1 RNA inh 39 (no result: EBV gp42 inh, Bcl-xL primary, MEX-5 binding) | GLD-1 TGE cf inactive
Cc1ccc(S(=O)(=O)C(C#N)c2nc3ccccc3nc2N2CCN(C)CC2)cc1 (configuration not stated)	none
Cc1ccc(-n2c(C)cc3c2CCCC3=O)cc1	Bcl-xL primary 31
CC(=O)N1CCOc2ccc(S(=O)(=O)NC[C@H]3O[C@@H](n4ccc(=O)[nH]c4=O)[C@H](O)[C@@H]3O)cc21	none (no result: EBV gp42 inh, GLD-1 RNA inh, Bcl-xL primary, MEX-5 binding)
O=C(Nc1cccc2c1C(=O)NC2=O)c1ccc(S(=O)(=O)N2CCCC2)cc1	GLD-1 RNA inh 36, Bcl-xL primary 31 (no result: EBV gp42 inh, MEX-5 binding) | GLD-1 TGE cf inactive
Cc1ccc(N=Cc2cccc(O)c2O)c(C)c1	none
COC(=O)c1ccc(CNC(=O)Cn2nnnc2CN(C)C(C)C)cc1	GLD-1 RNA inh 138 (no result: EBV gp42 inh) | GLD-1 TGE cf inactive
O=C(CNC(=O)c1ccc(Br)cc1)OCC(=O)c1ccccc1	none (no result: EBV gp42 inh, GLD-1 RNA inh, Bcl-xL primary)
CN(C)c1ccc(C(CNC(=O)c2ccc(-c3ccccc3)cc2)N2CCOCC2)cc1 (configuration not stated)	GLD-1 RNA inh 37, Bcl-xL primary 80 (no result: EBV gp42 inh) | GLD-1 TGE cf inactive
O=[N+]([O-])c1cc(CN2CCN(c3cccc(C(F)(F)F)c3)CC2)c2cccnc2c1O	none (no result: eLon inh)
COC(=O)CCC(=O)OC1(C)C(=O)C2=CN(c3ccc(OC)cc3)C(c3ccc(OC)cc3)=CC2=C(Br)C1=O (configuration not stated)	none (no result: EBV gp42 inh)
COc1cccc(C(=O)NN2CC(O)=C(c3nc(C)cs3)C2=N)c1	none
O=C(/C=C/c1ccc(O)c(O)c1)O[C@@H]1C[C@](O)(C(=O)O)C[C@@H](O)[C@H]1O	none (no result: EBV gp42 inh)
O=C(Cc1ccc(-c2ccccc2)cc1)Nc1ncccc1O	GLD-1 RNA inh 31 (no result: EBV gp42 inh) | GLD-1 TGE cf inactive
O=C(OCC(=O)N1CCN(C(=O)c2ccco2)CC1)c1sc2cc(F)ccc2c1Cl	GLD-1 RNA inh 36, Bcl-xL primary 60 | GLD-1 TGE cf inactive
Oc1ccc(Nc2ccc3ccccc3c2)cc1	none (no result: EBV gp42 inh, GLD-1 RNA inh, Bcl-xL primary, MEX-5 binding)
O=C(N/N=C/c1ccc[nH]1)c1ccc([N+](=O)[O-])cc1	GLD-1 RNA inh 57 | GLD-1 TGE cf inactive
N#Cc1c(SCC(=O)N2CCOCC2)nsc1SCC(=O)N1CCOCC1	GLD-1 RNA inh 50, Bcl-xL primary 66 | GLD-1 TGE cf inactive
CCOC(=O)C1CCCN(S(=O)(=O)c2ccc(S(=O)(=O)N3CCCC3)cc2)C1 (configuration not stated)	GLD-1 RNA inh 38 (no result: EBV gp42 inh) | GLD-1 TGE cf inactive
COc1cccc(C(=O)NN2CC(O)=C(c3nc4ccccc4s3)C2=N)c1	GLD-1 RNA inh 31 | GLD-1 TGE cf inactive
Nc1nnnn1/N=C/c1cc(Cl)ccc1O	GLD-1 RNA inh 38 (no result: EBV gp42 inh) | GLD-1 TGE cf 46
Cc1cc(=O)oc2cc(OCC(=O)NC3(C#N)CCCCC3)ccc12	none (no result: EBV gp42 inh, GLD-1 RNA inh, Bcl-xL primary, MEX-5 binding)
CCOc1ccc(NC(=O)C(c2ccccn2)N(C(=O)CCl)c2ccc(OC)cc2)cc1 (configuration not stated)	none
CC(=O)N1c2ccc(S(=O)(=O)NCCC(=O)Nc3ccc(F)cc3)cc2CC1C (configuration not stated)	none (no result: EBV gp42 inh)
Cc1cc2ccccc2n1CCNC(=O)c1cccs1	GLD-1 RNA inh 49, Bcl-xL primary 42 | GLD-1 TGE cf inactive
CC1CCCN(c2nc3ccccc3nc2C(C#N)S(=O)(=O)c2ccccc2)C1 (configuration not stated)	EBV gp42 inh 147, GLD-1 RNA inh 55, Bcl-xL primary 77, MEX-5 binding inconclusive | GLD-1 TGE cf inactive
Cc1cnc(C(=O)Nc2ccccc2-c2ccc(C)o2)cn1	GLD-1 RNA inh 42, Bcl-xL primary 36 | GLD-1 TGE cf inactive
O=C(C1=C[C@@H]2[C@H]3C(=O)N(c4ccc(Cl)cc4)C(=O)[C@H]3[C@@H](C(=O)c3ccc(Cl)cc3)N2C=C1)c1ccccc1	none
O=C(O)[C@@H]1[C@@H]2C[C@@H]2CN1c1ncccc1[N+](=O)[O-]	GLD-1 RNA inh 39, Bcl-xL primary 47 | GLD-1 TGE cf inactive
CC[C@H](C)[C@H](NS(=O)(=O)c1ccc(C)cc1)C(=O)N1CCC(C(=O)N[C@H](C(=O)O)C(C)C)CC1	Bcl-xL primary 41
NS(=O)(=O)c1ccc2c(c1)C1C=CCC1C(C1CC=CCC1)N2 (configuration not stated)	GLD-1 RNA inh 34, Bcl-xL primary 46 | GLD-1 TGE cf inactive
Cc1ccc(NC(=O)C2C3CCCC2C3c2ccccc2)cc1 (configuration not stated)	none
CC(=O)Oc1ccc(C(=O)[C@H]2[C@H]3C(=O)N(c4ccccc4)C(=O)[C@H]3[C@@H]3C=CC=NN32)cc1	GLD-1 RNA inh 31 | GLD-1 TGE cf inactive
CCN(CC)CCCN1C=C2C(=O)C(C)(OC(=O)CCc3ccccc3)C(=O)C=C2C=C1c1ccc(C#N)cc1 (configuration not stated)	none
O=C1COc2ccc(C(=O)COC(=O)CCSc3ccccc3)cc2N1	GLD-1 RNA inh 59 | GLD-1 TGE cf inactive
CCCCN(C(=O)c1cccc(S(=O)(=O)N2CCN(C)CC2)c1)c1c(N)n(CCC)c(=O)[nH]c1=O	none (no result: EBV gp42 inh)
Cc1ccc(-c2cc(C(=O)O)c3cc(Br)ccc3n2)o1	GLD-1 RNA inh 37, Bcl-xL primary 62 | GLD-1 TGE cf inactive
COc1ccc(S(=O)(=O)C(C#N)c2nc3ccccc3nc2N2CCC(C)CC2)cc1 (configuration not stated)	GLD-1 RNA inh 42, Bcl-xL primary 49, MEX-5 binding -47 (no result: EBV gp42 inh, eLon inh) | GLD-1 TGE cf inactive
Cc1cccc(S(=O)(=O)C(C#N)c2nc3ccccc3nc2N2CCOCC2)c1 (configuration not stated)	GLD-1 RNA inh 41, Bcl-xL primary 32, MEX-5 binding -72 | GLD-1 TGE cf inactive
